From PubChem
ALR H2O2 inh – inhibitors of human ALR sulfhydryl oxidase, primary screen, biochemical, H2O2 detection, HRP-luminol luminescence, single point | AID 485317, 2010 | 290,000 compounds, 3.8% hits | purified ALR, DTT oxidation | inhibition, % (no concentration beside the values);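 active = mean replicate inhibition above about 79%, with every replicate also reaching it, limit read from the data; inconclusive = only one of the two criteria met; inactive = mean below limit and not every replicate reaching it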
IDE inh – human IDE inhibitors in live cells, primary screen, fluorescence polarization, HEK cells, FAbetaB substrate. Insulin-degrading enzyme (Homo sapiens), P14735. FAbetaB cleavage. inhibition, % at 5.59 µM. 320,000 compounds, 0.41% hits. AID 434962, 2010;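 active = percent inhibition above the average of all tested compounds plus 3 SD, set per screening campaign, cut at about 16% in these data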;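 note: IDE supplied by intact live HEK cells; FP after avidin binding of uncleaved biotin substrate so inhibition keeps polarization high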
Target sequence (P14735 whole entry, looked up): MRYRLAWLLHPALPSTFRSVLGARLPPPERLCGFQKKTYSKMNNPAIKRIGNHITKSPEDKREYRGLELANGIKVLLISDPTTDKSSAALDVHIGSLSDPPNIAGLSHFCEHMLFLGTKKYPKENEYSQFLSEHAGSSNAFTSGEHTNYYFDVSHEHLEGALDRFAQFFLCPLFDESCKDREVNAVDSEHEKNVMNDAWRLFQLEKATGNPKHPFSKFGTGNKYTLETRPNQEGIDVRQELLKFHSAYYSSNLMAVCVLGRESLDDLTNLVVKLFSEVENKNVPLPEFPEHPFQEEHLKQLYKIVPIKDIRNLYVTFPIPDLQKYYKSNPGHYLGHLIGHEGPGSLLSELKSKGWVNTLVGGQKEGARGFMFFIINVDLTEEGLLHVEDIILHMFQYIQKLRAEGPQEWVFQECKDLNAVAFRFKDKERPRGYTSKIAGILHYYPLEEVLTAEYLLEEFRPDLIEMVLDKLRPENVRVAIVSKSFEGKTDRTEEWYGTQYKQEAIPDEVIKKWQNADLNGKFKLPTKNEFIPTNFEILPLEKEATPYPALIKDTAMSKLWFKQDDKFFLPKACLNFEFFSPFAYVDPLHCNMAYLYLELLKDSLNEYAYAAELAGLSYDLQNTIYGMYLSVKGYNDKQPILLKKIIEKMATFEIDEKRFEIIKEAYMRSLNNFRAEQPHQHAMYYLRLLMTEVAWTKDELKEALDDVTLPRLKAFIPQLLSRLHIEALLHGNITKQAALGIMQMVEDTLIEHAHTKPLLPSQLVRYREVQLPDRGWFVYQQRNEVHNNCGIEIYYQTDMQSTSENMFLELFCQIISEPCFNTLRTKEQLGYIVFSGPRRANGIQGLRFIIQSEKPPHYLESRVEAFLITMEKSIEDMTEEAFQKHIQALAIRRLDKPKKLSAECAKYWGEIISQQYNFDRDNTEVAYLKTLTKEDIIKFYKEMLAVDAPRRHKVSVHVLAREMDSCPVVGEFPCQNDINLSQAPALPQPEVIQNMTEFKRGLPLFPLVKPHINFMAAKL
CaV13 FRET inh – Primary screen for inhibitors of IQ motif and Ca2+-dependent inactivation inhibitor domain binding in CACNA1D, Förster resonance energy transfer in living cells, …; HEK cells, CFP/YFP FRET ICDI-IQ, plate reader, 10 min; percent FRET-ratio fall versus neutral wells; inhibition, % at 12.3 µM; 340,000 compounds, 0.098% hits; AID 743397;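 active = mean replicate inhibition of at least 30% and at least 1% of replicates passing that level; inconclusive = only one of the two criteria is met; inactive = neither criterion is met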
PolyA inhibitor – polyadenylation inhibitors in yeast reporter cells, primary screen, luminescence, S. cerevisiae. S. cerevisiae SKY197-pL101 polyadenylation reporter, beta-gal luminescence; efflux-impaired pdr1/pdr3 knockout yeast; score 100 = 6 SD above DMSO. activity score, % at 12 µM. 300,000 compounds, 0.02% hits. AID 1875, 2009;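 active = lowest replicate activity score at least 50, where 100 means six control SD above control mean; inconclusive = lowest score under 50 but half or more replicates reach 50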;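 note: yeast exposed to compound for 9 h at 30 °C; higher score means more reporter readthrough which indicates perturbed polyadenylation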
M18AAP inhibitor – PfM18AAP inhibitors, malaria aminopeptidase, primary screen, biochemical, QFRET, recombinant enzyme | M18 aspartyl aminopeptidase (Plasmodium falciparum 3D7) | H-Glu-NHMec fluorogenic cleavage | 290,000 compounds, 1.2% hits | inhibition, % at 7.35 µM;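 active = inhibition above the campaign mean inhibition over all tested compounds plus 3 SD, cut at about 28% in these data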
IDE act – human IDE activators in live cells, primary screen, fluorescence polarization, HEK cells, FAbeta-B substrate. FAbeta-B cleavage; 0% vehicle, 100% cell-free pure enzyme wells. activation, % at 5.96 µM. 340,000 compounds, 0.073% hits. AID 493087, 2011;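 active = activation above the mean of all tested compounds plus 3 SD, set per screening campaign, cut at about 17% in these data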
A number is an active result; - = inactive; ? = inconclusive; . = no result given. The list is not random: actives were taken first. Their share in the collection is about 4.1%.

SMILES	ALR H2O2 inh	IDE inh	CaV13 FRET inh	PolyA inhibitor	M18AAP inhibitor	IDE act
Cc1cccc(N2C(N)=C(C#N)C(C#N)(C#N)C2c2ccccc2)c1 (centres undefined)	-	-	-	-	-	-
CCCc1cc(=O)[nH]c(SCc2csc(-c3ccccc3)n2)n1	99	-	-	-	-	-
COC(=O)c1ccc(OC(=O)/C=C/c2ccco2)cc1	.	-	-	-	-	-
Cc1nn(-c2ccccc2)c2[nH]c(=O)c(CNCCN3CCOCC3)cc12	91.0	-	-	-	-	-
CCOc1ccc(N(CC(=O)NN=C2CCN(C)CC2)S(C)(=O)=O)cc1	91	-	-	-	-	-
COCCN(CCOC)S(=O)(=O)c1ccc(C(=O)Nc2sc3c(c2C(N)=O)CCCCC3)cc1	91	-	-	-	-	-
OCCOCCn1c(C(CO)Nc2nc(-c3ccc(Cl)cc3)cs2)nc2ccccc21 (centres undefined)	95	-	-	-	.	-
COc1ccccc1NS(=O)(=O)c1cccc(C(=O)N/N=C2\CC(=O)CC(C)(C)C2)c1	92.5	-	-	-	-	-
COC(=O)c1ccc(OC(=O)c2cccnc2SC)cc1	.	-	-	-	-	-
CCN1CCS/C1=C/C=C/C1=[N+](CC)CCS1	97	-	.	-	-	-
CSCc1ccc(C(=O)OCC(=O)NC2CCCC2)o1	.	.	-	.	.	.
CCN1CCS/C1=C\C=C\C1=[N+](CC)CCS1	.	.	84	-	-	-
O=C(CS(=O)(=O)c1ccccc1)Nc1nc(-c2ccccc2)cs1	99	-	.	-	-	-
O=C(COc1ccc(F)cc1Cl)Nc1cccc(S(=O)(=O)N2CCCC2)c1	.	-	-	.	.	-
CCN(CC)c1ccc(/C=N/N2CCOCC2)c(O)c1	?	-	-	-	-	-
O=C(CSc1nc(C2CC2)nc2ccccc12)N1c2ccccc2Sc2ccccc21	-	-	-	-	-	-
Cc1cccc(C)c1N1C(=O)CC(N(O)c2ccccc2)C1=O (centres undefined)	-	-	-	-	-	-
O=c1[nH]c2ccccc2nc1Cc1ccc(Cl)cc1	-	-	-	-	-	-
COc1cccc(N2CCN(c3ccc4nnc(CCC(=O)Nc5ccccc5OC)n4n3)CC2)c1	80.3	-	-	-	-	-
COC(=O)c1ccccc1NC(=O)CCCn1nc([N+](=O)[O-])c(Br)c1C	-	-	-	-	-	-
COc1ccc2cc(S(=O)(=O)n3cnc(C)c3)ccc2c1	98	-	-	-	-	.
O=c1[nH][nH]c(C(F)(F)F)c1/C=N/N1CCOCC1	-	-	-	-	-	-
COc1ccc(/C=C2/SC(=S)N(Cc3ccccc3)C2=O)cc1O	-	.	-	-	-	-
CCCS(=O)(=O)N1CCCC(C(=O)NCCCN(C)c2ccccc2)C1 (centres undefined)	81.6	-	.	-	-	-
OC(CNCC1CCCO1)Cn1c2ccc(Cl)cc2c2cc(Cl)ccc21 (centres undefined)	-	-	-	-	-	-
SMILES	ALR H2O2 inh	IDE inh	CaV13 FRET inh	PolyA inhibitor	M18AAP inhibitor	IDE act
Cc1ccc(-c2nc3c4ccccc4ccn3c2Cc2cccc(F)c2)cc1	.	.	-	.	.	.
COc1ccccc1N1CCN(S(=O)(=O)c2cnc[nH]2)CC1	98	-	-	-	-	-
Cc1ccccc1C(=O)Nc1ccccc1N1CCCCC1	-	-	-	-	-	-
COc1ccccc1-n1c(=O)c2c3c(sc2n2c(SC)nnc12)CCC3	-	-	.	-	-	-
COc1ccc(/C=N/NC(=O)c2ccc(CSc3nc(C)cc(C)n3)cc2)c(OC)c1OC	.	-	-	-	-	-
O=C(Nc1ccccc1N1CCCCC1)c1ccco1	96.8	-	-	-	-	-
CC(C)(C)[C@H]1COC(=O)[C@H](Cc2ccc(F)cc2)CC/C=C/C[C@@H](CC(=O)N[C@H](CO)Cc2ccccc2)C(=O)N1	-	-	-	.	.	-
